Data reported in PubChem BioAssay AID1159580 (chemical genetic matrix, 2015).
The whole screen tested about 5,500 compounds, of which about 2,000 (36%) were called active. Roughly 18% stayed inconclusive and do not appear here. No stated cut-off is given here; in the data, active means normalized growth mostly below about 0.91 (no sharp cut-off); inconclusive means no clear call, values can overlap the other calls; inactive means mostly above about 0.92. This is one part of the list.

Assay: chemical genetic growth profiling, strain panel (AID 1159580);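 further: tested at 20 µM; growth read once vehicle control cultures reached saturation at 30 °C; 1 = growth at the plate median or of vehicle wells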
Conditions: growth OD

Measured: normalized growth

Nc1ccn(C2O[C@H](CO)[C@@H](O)[C@@H]2O)c(=O)n1 (stereo partly drawn)
inactive: S. cerevisiae deletion strains, locus YKL009W, strain mrt4, stronger effect = lower value 0.992 | S. cerevisiae deletion strains, locus YKL068W, stronger effect = lower value 0.994 | S. cerevisiae deletion strains, locus YKL085W, strain MDH1 (second series), stronger effect = lower value 1 | S. cerevisiae deletion strains, locus YKL085W, strain MDH1, stronger effect = lower value 1 | S. cerevisiae deletion strains, locus YKL160W, strain elf1, stronger effect = lower value 1.05 | S. cerevisiae deletion strains, locus YKL190W, strain CNB1, stronger effect = lower value 1.01 | S. cerevisiae deletion strains, locus YKR001C, strain vps1, stronger effect = lower value 1.01 | S. cerevisiae deletion strains, locus YKR026C, strain gcn3, stronger effect = lower value 0.999 | S. cerevisiae deletion strains, locus YKR091W, strain srl3, stronger effect = lower value 0.997 | S. cerevisiae deletion strains, locus YLL001W, strain dnm1, stronger effect = lower value 1.07 | S. cerevisiae deletion strains, locus YLL026W, stronger effect = lower value 0.994 | S. cerevisiae deletion strains, locus YLL041C, strain sdh2, stronger effect = lower value 0.981 | S. cerevisiae deletion strains, locus YLR027C, strain aat2, stronger effect = lower value 0.993 | S. cerevisiae deletion strains, locus YLR039C, strain RIC1, stronger effect = lower value 1.03 | S. cerevisiae deletion strains, locus YLR058C, strain SHM2, stronger effect = lower value 1.01 | S. cerevisiae deletion strains, locus YLR102C, strain apc9, stronger effect = lower value 0.977 | S. cerevisiae deletion strains, locus YLR113W, strain HOG1, stronger effect = lower value 1.04 | S. cerevisiae deletion strains, locus YLR221C, strain rsa3, stronger effect = lower value 1.06 | S. cerevisiae deletion strains, locus YLR258W, strain gsy2, stronger effect = lower value 1.02 | S. cerevisiae deletion strains, locus YLR262C, strain YPT6 (second series), stronger effect = lower value 1 | S. cerevisiae deletion strains, locus YLR262C, strain YPT6, stronger effect = lower value 1.01 | S. cerevisiae deletion strains, locus YLR268W, strain sec22, stronger effect = lower value 0.992 | S. cerevisiae deletion strains, locus YLR320W, strain mms22, stronger effect = lower value 1.06 | S. cerevisiae deletion strains, locus YLR330W, strain CHS5, stronger effect = lower value 1.01 | S. cerevisiae deletion strains, locus YLR342W, strain FKS1 (second series), stronger effect = lower value 1.02 | S. cerevisiae deletion strains, locus YLR342W, strain FKS1, stronger effect = lower value 0.994 | S. cerevisiae deletion strains, locus YLR357W, strain rsc2, stronger effect = lower value 0.988 | S. cerevisiae deletion strains, locus YLR370C, strain arc18, stronger effect = lower value 1.01 | S. cerevisiae deletion strains, locus YLR371W, strain rom2, stronger effect = lower value 0.995 | S. cerevisiae deletion strains, locus YLR384C, strain iki3, stronger effect = lower value 1 | S. cerevisiae deletion strains, locus YLR418C, strain cdc73, stronger effect = lower value 0.966 | S. cerevisiae deletion strains, locus YML016C, strain PPZ1, stronger effect = lower value 1.01 | S. cerevisiae deletion strains, locus YML032C, strain rad52, stronger effect = lower value 1.01 | S. cerevisiae deletion strains, locus YML120C, strain ndi1, stronger effect = lower value 1.02 | S. cerevisiae deletion strains, locus YML124C, strain tub3, stronger effect = lower value 0.988 | S. cerevisiae deletion strains, locus YMR058W, strain fet3, stronger effect = lower value 0.997 | S. cerevisiae deletion strains, locus YMR078C, strain ctf18, stronger effect = lower value 0.992 | S. cerevisiae deletion strains, locus YMR125W, strain sto1, stronger effect = lower value 0.996 | S. cerevisiae deletion strains, locus YMR129W, stronger effect = lower value 0.979 | S. cerevisiae deletion strains, locus YMR205C, strain PFK2, stronger effect = lower value 1.04 | S. cerevisiae deletion strains, locus YMR223W, strain ubp8, stronger effect = lower value 0.995 | S. cerevisiae deletion strains, locus YMR231W, strain pep5, stronger effect = lower value 0.989 | S. cerevisiae deletion strains, locus YMR263W, strain SAP30, stronger effect = lower value 1 | S. cerevisiae deletion strains, locus YMR307W, strain GAS1, stronger effect = lower value 1.04 | S. cerevisiae deletion strains, locus YNL067W, strain RPL9B, stronger effect = lower value 1 | S. cerevisiae deletion strains, locus YNL071W, strain lat1, stronger effect = lower value 0.977 | S. cerevisiae deletion strains, locus YNL128W, strain TEP1, stronger effect = lower value 1.02 | S. cerevisiae deletion strains, locus YNL183C, strain NPR1, stronger effect = lower value 0.964 | S. cerevisiae deletion strains, locus YNL209W, strain ssb2, stronger effect = lower value 0.994 | S. cerevisiae deletion strains, locus YNL233W, strain BNI4, stronger effect = lower value 0.991 | S. cerevisiae deletion strains, locus YNL248C, strain rpa49, stronger effect = lower value 0.993 | S. cerevisiae deletion strains, locus YNL250W, strain rad50, stronger effect = lower value 0.994 | S. cerevisiae deletion strains, locus YNL271C, strain bni1, stronger effect = lower value 0.996 | S. cerevisiae deletion strains, locus YNL298W, strain CLA4, stronger effect = lower value 0.998 | S. cerevisiae deletion strains, locus YNL307C, strain MCK1, stronger effect = lower value 0.997 | S. cerevisiae deletion strains, locus YNL322C, strain KRE1 (second series), stronger effect = lower value 1.01 | S. cerevisiae deletion strains, locus YNR049C, strain mso1, stronger effect = lower value 0.989 | S. cerevisiae deletion strains, locus YNR052C, strain pop2, stronger effect = lower value 0.996 | S. cerevisiae deletion strains, locus YOL006C, strain TOP1, stronger effect = lower value 1.05 | S. cerevisiae deletion strains, locus YOL012C, strain htz1 1.42 | S. cerevisiae deletion strains, locus YOL147C, strain pex11, stronger effect = lower value 0.992 | S. cerevisiae deletion strains, locus YOR001W, strain rrp6, stronger effect = lower value 0.933 | S. cerevisiae deletion strains, locus YOR061W, strain CKA2, stronger effect = lower value 1.01 | S. cerevisiae deletion strains, locus YOR069W, strain VPS5, stronger effect = lower value 1.01 | S. cerevisiae deletion strains, locus YOR070C, strain gyp1, stronger effect = lower value 0.993 | S. cerevisiae deletion strains, locus YOR080W, strain dia2, stronger effect = lower value 0.992 | S. cerevisiae deletion strains, locus YOR083W, strain WHI5, stronger effect = lower value 1.06 | S. cerevisiae deletion strains, locus YOR106W, strain vam3, stronger effect = lower value 1.08 | S. cerevisiae deletion strains, locus YOR136W, strain idh2, stronger effect = lower value 1 | S. cerevisiae deletion strains, locus YOR144C, strain elg1, stronger effect = lower value 1 | S. cerevisiae deletion strains, locus YOR184W, strain ser1, stronger effect = lower value 0.997 | S. cerevisiae deletion strains, locus YOR231W, strain MKK1, stronger effect = lower value 1.03 | S. cerevisiae deletion strains, locus YOR265W, strain rbl2, stronger effect = lower value 1 | S. cerevisiae deletion strains, locus YOR270C, strain vph1, stronger effect = lower value 1.05 | S. cerevisiae deletion strains, locus YOR290C, strain snf2, stronger effect = lower value 1.02 | S. cerevisiae deletion strains, locus YOR316C, strain cot1, stronger effect = lower value 0.993 | S. cerevisiae deletion strains, locus YPL051W, strain arl3, stronger effect = lower value 1.04 | S. cerevisiae deletion strains, locus YPL078C, strain atp4, stronger effect = lower value 1.04 | S. cerevisiae deletion strains, locus YPL106C, strain sse1, stronger effect = lower value 1.01 | S. cerevisiae deletion strains, locus YPL240C, strain hsp82, stronger effect = lower value 1.01 | S. cerevisiae deletion strains, locus YPL241C, strain CIN2, stronger effect = lower value 1.01 | S. cerevisiae deletion strains, locus YPL256C, strain CLN2, stronger effect = lower value 1.03 | S. cerevisiae deletion strains, locus YPR119W, strain clb2, stronger effect = lower value 0.986 | S. cerevisiae deletion strains, locus YPR141C, strain kar3, stronger effect = lower value 0.993 | S. cerevisiae deletion strains, locus YPR163C, strain tif3, stronger effect = lower value 1.01 | S. cerevisiae deletion strains, locus YPR167C, strain met16, stronger effect = lower value 0.995 | S. cerevisiae deletion strains, strain wtn01, stronger effect = lower value 0.993 | S. cerevisiae strains, strain wild type, stronger effect = lower value 1.01
